Test results reported in PubChem BioAssay (NCATS).
Inconclusive results are not listed. The source made the active and inactive calls. Calls follow the shape of the dose curve; as a rule, active = well fitted inhibition curve with a large enough effect; inconclusive = small, poorly fitted or top-dose-only effect; inactive = flat fitted curve, though single readings scatter.

How the values were obtained:
[1] = biological target: Luciferin 4-monooxygenase (Photinus pyralis) (UniProt P08659); test: Biochemical firefly luciferase enzyme assay for NPC (AID 624030);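 also: purified P. pyralis luciferase at 10 nM with luciferin and ATP substrate; nearly all actives have a fitted effect of over 70% in size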
How it was run: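 Direct inhibition of firefly luciferase enzyme (10 nM final, 50 mM Tris Acetate) assessed by luminescence within 5 minutes. Percent activity scaled between DMSO and PTC124 positive control, with concentration-effect curves classified by fit quality and response.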

AA1029 = test: qHTS profiling for inhibitors of Plasmodium falciparum proliferation (AID 504749); also: nearly all actives have a fitted effect of over 60% in size; conditions: P. falciparum in erythrocytes, SYBR Green DNA, 72 h; series mostly up to 28.7 µM
How it was run: (§1)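 Three-day growth assay of blood-stage parasites in erythrocytes (0.3% parasitemia, 2.5% hematocrit) at 37 C, 5% CO2, quantified by SYBR Green DNA staining after overnight detergent lysis.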

C2A = test: as above; conditions: P. falciparum in erythrocytes, SYBR Green DNA, 72 h; series mostly up to 28.7 µM
How it was run: as §1

CP211 = test: as above; conditions: P. falciparum in erythrocytes, SYBR Green DNA, 72 h; series mostly up to 28.7 µM
How it was run: as §1

CP215 = test: as above; conditions: P. falciparum in erythrocytes, SYBR Green DNA, 72 h; series mostly up to 28.7 µM
How it was run: as §1

CP217 = test: as above; conditions: P. falciparum in erythrocytes, SYBR Green DNA, 72 h; series mostly up to 28.7 µM
How it was run: as §1

CP250 = test: as above; conditions: P. falciparum in erythrocytes, SYBR Green DNA, 72 h; series mostly up to 28.7 µM
How it was run: as §1

CP252 = test: as above; conditions: P. falciparum in erythrocytes, SYBR Green DNA, 72 h; series mostly up to 28.7 µM
How it was run: as §1

CP256 = test: as above; conditions: P. falciparum in erythrocytes, SYBR Green DNA, 72 h; series mostly up to 28.7 µM
How it was run: as §1

CP260 = test: as above; conditions: P. falciparum in erythrocytes, SYBR Green DNA, 72 h; series mostly up to 28.7 µM
How it was run: as §1

CP297 = test: as above; conditions: P. falciparum in erythrocytes, SYBR Green DNA, 72 h; series mostly up to 28.7 µM
How it was run: as §1

CP315 = test: as above; conditions: P. falciparum in erythrocytes, SYBR Green DNA, 72 h; series mostly up to 28.7 µM
How it was run: as §1

CP329 = test: as above; conditions: P. falciparum in erythrocytes, SYBR Green DNA, 72 h; series mostly up to 28.7 µM
How it was run: as §1

FAB9 = test: as above; conditions: P. falciparum in erythrocytes, SYBR Green DNA, 72 h; series mostly up to 28.7 µM
How it was run: as §1

ICS = test: as above; conditions: P. falciparum in erythrocytes, SYBR Green DNA, 72 h; series mostly up to 28.7 µM
How it was run: as §1

JCK = test: as above; conditions: P. falciparum in erythrocytes, SYBR Green DNA, 72 h; series mostly up to 28.7 µM
How it was run: as §1

N140 = test: as above; conditions: P. falciparum in erythrocytes, SYBR Green DNA, 72 h; series mostly up to 28.7 µM
How it was run: as §1

PC15 = test: as above; conditions: P. falciparum in erythrocytes, SYBR Green DNA, 72 h; series mostly up to 28.7 µM
How it was run: as §1

SC27B = test: as above; conditions: P. falciparum in erythrocytes, SYBR Green DNA, 72 h; series mostly up to 28.7 µM
How it was run: as §1

TAB165 = test: as above; conditions: P. falciparum in erythrocytes, SYBR Green DNA, 72 h; series mostly up to 28.7 µM
How it was run: as §1

Measured: Potency

Sequence of Luciferin 4-monooxygenase (Photinus pyralis) (P08659 whole entry, looked up): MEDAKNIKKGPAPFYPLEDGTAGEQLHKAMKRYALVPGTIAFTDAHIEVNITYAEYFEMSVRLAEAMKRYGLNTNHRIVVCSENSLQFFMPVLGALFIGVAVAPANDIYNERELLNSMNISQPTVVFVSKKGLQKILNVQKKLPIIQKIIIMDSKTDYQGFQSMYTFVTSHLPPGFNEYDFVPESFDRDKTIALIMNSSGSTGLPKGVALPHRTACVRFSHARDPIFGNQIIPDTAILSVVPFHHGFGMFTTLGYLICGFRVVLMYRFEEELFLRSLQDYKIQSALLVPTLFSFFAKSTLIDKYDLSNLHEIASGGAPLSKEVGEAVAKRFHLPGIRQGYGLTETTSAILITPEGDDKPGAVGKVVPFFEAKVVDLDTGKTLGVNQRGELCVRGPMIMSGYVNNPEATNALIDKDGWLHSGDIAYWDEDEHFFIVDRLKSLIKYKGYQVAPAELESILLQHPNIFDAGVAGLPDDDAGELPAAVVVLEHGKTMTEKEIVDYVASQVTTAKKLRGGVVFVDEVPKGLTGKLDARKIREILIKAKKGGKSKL

CC(=O)[C@H]1CC[C@H]2C3CC=C4C[C@@H](O)CC[C@]4(C)C3CC[C@]12C (stereo not given in full)
inactive: [1] | AA1029 | C2A | CP211 | CP215 | CP217 | CP250 | CP252 | CP256 | CP260 | CP297 | CP315 | CP329 | FAB9 | ICS | JCK | N140 | PC15 | SC27B | TAB165
